Experimental data taken from PubChem BioAssay (NCATS).
Results filed as inconclusive are left out. Where a call stands in place of a potency, no number is given. Activity calls are given as the source filed them. Calls come from the whole dose curve; as a rule, active = well fitted inhibition curve with a large enough effect; inconclusive = small, poorly fitted or top-dose-only effect; inactive = no such curve, though single readings can be large or run the other way.

Target: Retinal dehydrogenase 2 (Homo sapiens) (UniProt O94788)
Experiment: qHTS for Inhibitors of the Aldehyde Dehydrogenase Family (ALDH1A2) Confirmation screens (AID 2061314); note: nearly all actives have a fitted effect of over 65% in size

Compound	Potency
O=C1COCCN1C1CCN(S(=O)(=O)c2cccc(C(F)(F)F)c2)CC1	inactive
Cn1cnc(S(=O)(=O)N2CCC(C(=O)Nc3ccc(OC(F)(F)F)cc3)CC2)c1	inactive
CC(C)Cn1c(=O)c(C(=O)NCc2cccs2)nc2cccnc21	inactive
COc1ccc(OC)c(NC(=O)CSc2nnc3ccc4ccccc4n23)c1	inactive
CCOc1ccc(C(=O)Nc2ccc(S(=O)(=O)N3CCCCC3c3cccnc3)cc2)cc1 (centres undefined)	inactive
CN(CC(=O)Nc1ccc(OC(F)(F)F)cc1)S(=O)(=O)c1ccc2c(c1)CCC(=O)N2	inactive
Cn1nc(C(=O)N2CCOCCNC(=O)CC2)c2ccccc21	inactive
Cc1ccc(CN(C(=O)COc2ccc([N+](=O)[O-])cc2)c2ccccn2)cc1	inactive
COc1ccc(NS(=O)(=O)c2ccc3[nH]c(=O)ccc3c2)cc1OC	inactive
Cc1cccc(NC(=O)CSc2nc3ccccc3nc2N2CCOCC2)c1C	inactive
COc1cccc(-c2cccc(C(=O)N3CCN([S+](=O)([O-])c4ccccc4)CC3)c2)c1	inactive
CCc1nn(-c2ccccc2)c(Oc2cccc(C)c2)c1CCC(=O)N1CCOCC1	inactive
CC(C)Oc1ccc(CNC(=O)C2CCCCN2S(=O)(=O)c2ccc(F)cc2)cc1 (centres undefined)	inactive
CCOc1ccc(N(C)S(=O)(=O)c2cc(-c3cc(C)no3)ccc2OC)cc1	inactive
O=C(COc1ccccc1-c1nc(-c2ccccc2)no1)Nc1ccc([N+](=O)[O-])cc1	inactive
CN(CC1(CO)CC1)c1nccc(CCC(F)(F)F)n1	inactive
O=S(=O)(Nc1ccc(OC(F)(F)F)cc1)c1ccc(N2CCCCS2(=O)=O)cc1	inactive
COc1ccc(OC)c(N(CC(=O)NCc2ccccc2)S(=O)(=O)c2ccccc2)c1	inactive
Cc1oc2ncnc(N3CCOCC3)c2c1C(=O)NCc1ccc(Cl)cc1	inactive
COc1ccc(CC(=O)N2CCC3(CC2)CN([S+](=O)([O-])c2ccccc2)CCO3)cc1	inactive

Compound	Potency
Cc1cccc(-c2nc3c(cnn3-c3ccccc3)c(=O)n2-c2ccc(Cl)cc2)c1	inactive
CCc1noc(-c2nc(Cc3cccc(F)c3)no2)n1	inactive
Fc1cc(F)cc(Cc2nc3nccc(-c4cccnc4)n3n2)c1	inactive
CCOc1ccccc1NC(=O)c1cnc(N2CCOCC2)c2ccccc12	inactive
CC[C@H]1CN(C(=O)Nc2cccc(C(F)(F)F)c2)CC[C@H]1CC(=O)N(C)CCC#N	inactive
CC(=O)c1cccc(NC(=O)c2ccc(Cl)c(S(=O)(=O)N3CCOCC3)c2)c1	inactive
COc1ccc(-c2nocc2CCC(=O)NCCc2ccc(S(N)(=O)=O)cc2)cc1	inactive
CCCCOc1ccc(C(=O)N(Cc2ccc(N(C)C)cc2)Cc2ccco2)cc1	inactive
COCCNC(=O)CCSc1nc(-c2ccc(OC)cc2)cc(C(F)(F)F)n1	inactive
CC(C)CN1C(=O)CO[C@H](c2ccc(NS(=O)(=O)c3cccc(F)c3)cc2)[C@H]1CO	inactive
COc1cccc(-c2nnc(-c3ccccc3NC(=O)c3cccc(C(F)(F)F)c3)o2)c1	inactive
Cc1nn(-c2ccc3nnc(C)n3n2)c(C)c1CCC(=O)Nc1ccc(OC(F)(F)F)cc1	inactive
CCOc1ccc(S(=O)(=O)N2CCN(c3ccccc3)CC2)cc1C(N)=O	inactive
NS(=O)(=O)c1ccc(-n2nc(-c3ccncc3)nc2C2CCOC2)cc1 (centres undefined)	inactive
COc1ccc(OC)c(CNC(=O)C2CCCCN2S(=O)(=O)c2ccc(F)cc2)c1 (centres undefined)	inactive
COc1ccc(S(=O)(=O)N2CCC(N(C(=O)C3CC3)C3CCOCC3)CC2)cc1	inactive
Cc1cc(C)n2nc(CNS(=O)(=O)c3cccc(Cl)c3)nc2n1	inactive
COc1ccc(N2CCN(C(=O)c3cc(NS(=O)(=O)c4ccc(F)cc4)ccn3)CC2)cc1	inactive
COc1ccc(NC(=O)c2ccco2)cc1NC(=O)c1ccccc1[N+](=O)[O-]	inactive
